Assay results from the supplement of paper PMC4206467.

test system: Perkinsus marinus PRA240; test: ATP content (proliferation) relative to DMSO control; higher = more parasite growth (less inhibition); conditions: 20 µM; 4 days
Description: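 Perkinsus marinus PRA240 trophozoites (2-5x10^6 cells/ml, 100 µl, 96-well) were exposed once to MMV Malaria Box compounds at 20 µM (0.1% DMSO) in triplicate. ATP content (ATPlite bioluminescence) was read at day 4 post-exposure and normalised to DMSO + cells control wells (100% activity). Compounds were identified by joining plate and well to the Malaria Box list.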

Compared with `Oc1ccc(Br)cc1CN1CCN(Cc2cccc(F)c2)CC1`, `Oc1ccc(Br)cc1CN1CCN(Cc2ccc(Cl)cc2)CC1` is higher in ATP content: 95.2% for the first, 129% for the second.

Going from `CN(N=O)C1=C(NC2CCCCC2)C(=O)c2ccccc2C1=O` to `CCOc1cc(CNC(C)C(O)c2ccccc2)cc(Cl)c1OCC` (stereo not given), the ATP content rises from 45.9% to 120%.

Compared with `COc1cc(CNCCc2ccc(Cl)cc2)cc(OC)c1O`, `CCOc1c(Cl)cc(CNC(C)C(O)c2ccccc2)cc1OC` (stereo not given) is lower in ATP content: 130% for the first, 75.7% for the second.

Going from `Oc1ccc(C(=C(Cl)Cl)c2ccc(O)cc2)cc1` to `COc1ccc(CN2CCN(Cc3ccccc3)CC2)c(O)c1`, the ATP content rises from 137% to 194%.

Going from `O=C(CCc1ccco1)NC1CCN(CC2(c3ccc(Cl)cc3)CCC2)CC1` to `CCCCCCc1cc(O)c2c3c(c(=O)oc2c1)CCC(C)C3` (stereo not given), the ATP content falls from 103% to 33.1%.
